Assay results taken from PubChem BioAssay (NCI).
The panel holds about 83,000 compounds, 20% with a hit somewhere; the sample as a whole holds those more often.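 Growth was measured after 48 h exposure to one concentration of compound in 96-well plates. Values under 10 count as active.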 Activity calls are given as the source filed them.

tested on: HL-60(TB) leukemia; experiment: NCI-60 one-dose screen, 48 h (100 = growth as untreated, 0 = no growth, -100 = all killed); conditions: 10 µM unless noted

Q: For `Nc1nnc(-c2c[nH]c3ncc(Br)cc23)c(-c2c[nH]c3ccc(Br)cc23)n1`, which growth is on record?
A: 11.2% (inactive)

Q: Which growth does the source give for `O=C(NO)c1ccc(CN2CCN(c3nc(-c4ccccc4)c4ccccc4n3)CC2)cc1` here?
A: 7.7% (active)

Q: `O=c1oc2ccccc2cc1-c1csc(N2N=C(c3ccccc3)CC2c2ccc(N3CCOCC3)cc2)n1` (stereo not given) was tested. Which growth did it give?
A: 96.5% (inactive)

Q: Which growth does the source give for `CC(=O)Nc1ccc(C(=O)NC(=S)Nc2ccc(S(N)(=O)=O)cc2)cc1` here?
A: 95.5% (inactive)

Q: How did the growth turn out when `CC1CCCCN1CCCNC(=O)N/C(N)=N/c1nc2ccccc2s1` (stereo not given) was run?
A: 19.5% (inactive)

Q: For `Cc1[nH]nc2ccc3nc(-c4cnn(CCO)c4)c4c(c3c12)CCCC4`, which growth is on record?
A: 36.9% (inactive)

Q: How did the growth turn out when `O=C(N/N=C/c1ccsc1)c1[nH]c2ccc(Br)cc2c1-c1ccccc1` was run?
A: -33.7% (active)

Q: Which growth does the source give for `O=C(CSc1nnc(-c2ccc3nc(-c4ccccc4)[nH]c3c2)o1)Nc1ccc(Br)cc1` here?
A: 51.3% (inactive)

Q: With `C=C1CC[C@@H]2[C@]3(C)COC(c4cn[nH]c4-c4ccc(C)cc4)O[C@@H]3CC[C@@]2(C)[C@@H]1C/C=C1/C(=O)OCC1O` (stereo not given in full) as the compound, how does the growth read?
A: 7.26% (active)

Q: `COc1ccccc1NC(=O)N/N=C/c1c[nH]c2ccccc12` was tested. Which growth did it give?
A: 5.87% (active)

Q: With `CC1=C(C)C(=O)C(NCCN2CCOCC2)=C(Br)C1=O` as the compound, how does the growth read?
A: -24.9% (active)

Q: With `CN1CCc2c(sc3ncnc(N/N=C/c4ccc(Cl)cc4Cl)c23)C1` as the compound, how does the growth read?
A: -49.9% (active)

Q: `COc1cc(C2CC(c3cc(OC)c(OC)c(OC)c3)=Nc3c(N)nc(N)nc3N2)ccc1Oc1nc(NCCO)nc(N2CCOCC2)n1` (stereo not given) was tested. Which growth did it give?
A: 91.9% (inactive)

Q: For `CN1CCN(C(=O)CCN(C(=O)Oc2cc3c(c4ccccc24)[C@H](CCl)CN3C(=O)c2cc3cc(OCCCN4CCC4)ccc3[nH]2)[C@H]2CCSSC2)CC1`, which growth is on record?
A: -56.7% (active)

Q: `CCN1C(=O)N(CC)C2NNC(Sc3c(C(=O)O)c4ccccc4n(CCC(C)C)c3=O)=NC21` (stereo not given) was tested. Which growth did it give?
A: -48.1% (active)

Q: `Cc1ccc(S(=O)(=O)c2nc(S(=O)(=O)c3ccc(C)cc3)c(N3CCN(C)CC3)s2)cc1` was tested. Which growth did it give?
A: 17.8% (inactive)

Q: With `O=C(CSc1nc2sc3c(c2c(=O)n1-c1ccc(Cl)cc1)CCCC3)NNC(=O)c1ccc(Br)cc1` as the compound, how does the growth read?
A: 91.1% (inactive)

Q: For `Nc1nnc(-c2c[nH]c3ccc(Br)cc23)c(-c2c[nH]c3ncc(Br)cc23)n1`, which growth is on record?
A: 23.1% (inactive)

Q: Which growth does the source give for `COc1cc(/C=C/C(=O)c2cnn(-c3cc(=O)[nH]c4ccc(Br)cc34)c2C)cc(OC)c1OC` here?
A: -19.6% (active)

Q: `O=c1[nH]n(C(=S)N/N=C/c2ccc(F)cc2)c(=O)c2ccccc12` was tested. Which growth did it give?
A: 44.7% (inactive)

Q: `CN(C)CCOc1ccc(C(=O)C2[C@H](c3ccc(Cl)cc3)[C@@H](c3ccccc3)NC23C(=O)Nc2ccc(Br)cc23)cc1` (stereo not given in full) was tested. Which growth did it give?
A: -60.6% (active)

Q: With `C#CCOc1ccc(/C=N/Nc2nc(-c3cc4cc(OC)ccc4oc3=O)cs2)cc1OC` as the compound, how does the growth read?
A: 76.1% (inactive)

Q: Which growth does the source give for `CC(=O)Nc1ccc(-c2cn(-c3cccc(C(=O)Nc4ccc(Cl)c(C(F)(F)F)c4)c3)nn2)cn1` here?
A: 35% (inactive)

Q: With `C=Cn1cc(C(=O)O)c(=O)c2cc(F)c(N3CCN(c4nccc(-c5nccs5)n4)CC3)cc21` as the compound, how does the growth read?
A: -24.7% (active)

Q: How did the growth turn out when `Nc1cc(-c2c[nH]c3ccc(Br)cc23)nc2cc(-c3c[nH]c4ccccc34)nn12` was run?
A: -15% (active)

Q: Which growth does the source give for `COc1ccc(Nc2nnc(-c3c[nH]c4ccccc34)o2)cc1` here?
A: 29.8% (inactive)

Q: How did the growth turn out when `CCCCCCCCCCCCCCCCCC(=O)Nc1ccc(OC)cc1` was run?
A: 90.3% (inactive)

Q: With `O=C1CCCc2cc(OCC(=O)N3CCCCC3)ccc2N1` as the compound, how does the growth read?
A: 91.9% (inactive)

Q: `CN(C)c1nc(NCCNS(=O)(=O)c2ccc(C(=O)/C=C/c3ccc(F)cc3)cc2)nc(N2CCOCC2)n1` was tested. Which growth did it give?
A: -20.3% (active)

Q: For `C#C[C@]1(O)CC[C@H]2[C@@H]3CC=C4c5sc(-c6ccc(O)c(O)c6)nc5CC[C@]4(C)[C@H]3CC[C@@]21C`, which growth is on record?
A: -54.1% (active)

Q: How did the growth turn out when `O=C(Cc1c(-c2ccccc2[N+](=O)[O-])n(-c2ncnc3c2c(-c2ccccc2)c(-c2ccccc2)n3Cc2ccccc2)[nH]c1=O)c1ccc(Cl)c(Cl)c1` was run?
A: 1.19% (active)

Q: With `CC(C)CSc1nc(NCCc2c[nH]c3ccccc23)c(C#N)c(-c2ccc(F)cc2)n1` as the compound, how does the growth read?
A: 49.7% (inactive)

Q: For `c1n[nH]cc1-c1nc2ccc3[nH]ncc3c2c2c1CC1(CCOCC1)CC2`, which growth is on record?
A: 26.5% (inactive)

Q: Which growth does the source give for `CC(C)CCSc1nc(NC2CC2)c(C#N)c(-c2ccc(C(C)C)cc2)n1` here?
A: 80.4% (inactive)

Q: With `FC(F)(F)c1cc2c(Cl)ncnc2n1CCC1CCOCC1` as the compound, how does the growth read?
A: -59.6% (active)

Q: How did the growth turn out when `N#Cc1c(NC(=O)c2ccc(C(F)(F)F)cc2)sc2c1CCC(=O)C2` was run?
A: 7.73% (active)

Q: For `Cc1ccc2nc(COc3ccc(C(=O)NNC(=O)Nc4ccc(Cl)c(C(F)(F)F)c4)cc3)[nH]c2c1`, which growth is on record?
A: 86.1% (inactive)

Q: `C=CCSc1nnc(-c2ccc(-c3nc4ccccc4[nH]3)cc2)o1` was tested. Which growth did it give?
A: 57.6% (inactive)

Q: With `CN1C(=O)N(C)C2SC(N/N=C/c3ccc(F)cc3)=NC21` (stereo not given) as the compound, how does the growth read?
A: -4.65% (active)

Q: With `C/C(=N\N=C\c1ccc(Cl)c([N+](=O)[O-])c1)c1ccc2c(c1)Nc1ccccc1S2` as the compound, how does the growth read?
A: 51% (inactive)
